# PubChem BioAssay AID485364 (National Center for Advancing Translational Sciences (NCATS), 2010)
# About 11,000 (3.1%) of roughly 360,000 compounds were called active. Where a call stands in place of a potency, no number is given. Not shown: some 4% with an inconclusive outcome. This is one part of a sample in which actives are shown more often than they occur. The call rests on the fitted dose curve; in most records, active means well fitted inhibition curve with a large enough effect; inconclusive means small, poorly fitted or top-dose-only effect; inactive means no such curve, though single readings can be large or run the other way.
# Target: Schistosoma mansoni thioredoxin glutathione reductase (TGR) (UniProt Q962Y6)
# Experiment: qHTS Assay for the Inhibitors of Schistosoma Mansoni Peroxiredoxins; further: nearly all actives have a fitted effect of over 60% in size
# Settings: purified TGR, DTNB reduction, TNB absorbance 405 nm; series mostly up to 114 µM
# How it was run: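 First, TGR (20 nM dispensed) and NADPH were mixed with compound. Second, a 15 min room-temperature incubation followed. Third, further NADPH and then DTNB were added to start the reaction. Finally, TNB absorbance was monitored kinetically.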
# Potency means the concentration at half of the fitted maximal effect.
row,Compound,Potency
1,COc1ccc(-c2nn(CC(=O)NC3CCCC3)c3c2cnc2ccc(F)cc23)cc1,inactive
2,COc1ccc(-n2c(SCC(=O)Nc3ccc(Cl)c(C)c3)nc3n[nH]c(C)c3c2=N)cc1,inactive
3,CC(C)Cn1c(CCC(=O)O)ccc1-c1cccs1,22.4 µM (active)
4,CCO[C@H]1OC(C(=O)NCc2ccccc2)=C[C@@H](c2coc3ccccc3c2=O)[C@@H]1CCCO,inactive
5,O=C(COc1ccccc1F)OCc1cc(=O)n2nc(C3CCCCC3)sc2n1,inactive
6,C=CCn1c(SCC(=O)/C(C#N)=C(\C)N)nc2sc(C)c(C)c2c1=O,inactive
7,COc1ccc2c(c1OC)C(=O)OC2Nc1nc(-c2ccccc2)cs1 (stereo not drawn),3.16 µM (active)
8,CCOc1cc(C(=O)Nc2nnc3n2CCS3)cc(OCC)c1OCC,inactive
9,N#CC1=C(N)Oc2c(c(=O)oc3ccccc23)C1c1ccccc1OC(=O)c1cccs1 (stereo not drawn),inactive
10,Cc1nnc(NC(=O)/C=C/c2ccco2)s1,22.4 µM (active)
11,CCOC(=O)CN1C(C(=O)c2ccccc2)=C(OC(=O)C(C)(C)C)c2ccccc2S1(=O)=O,inactive
12,O=CN1CCN(C2CC(=O)N(c3ccc4c(c3)OCO4)C2=O)CC1 (stereo not drawn),44.7 µM (active)
13,C=CCNC(=O)/C(=C\c1cccc([N+](=O)[O-])c1)NC(=O)c1ccccc1,inactive
14,COCCNC(=O)c1ccc2c(c1)N(Cc1cccc(Cl)c1)C(=O)c1ccccc1S2(=O)=O,inactive
15,C=CCn1c(SCC(=O)Nc2ccc(NC(C)=O)cc2)nc2sc(C)c(C)c2c1=O,inactive
16,O=C(CSc1ccc(-c2ccco2)nn1)Nc1cccc(F)c1,10 µM (active)
17,COc1ccc2[nH]c3c(c2c1)CCN(C(=O)CCC1CCCC1)C3c1ccc(F)cc1 (stereo not drawn),inactive
18,COc1ccc(Cc2nc3ccc(C(=O)NCc4ccccc4C)cc3o2)cc1,inactive
19,Cc1n[nH]c(=O)c2c(NC(=O)COC(=O)c3ncc(Cl)c(Cl)c3Cl)oc(C)c12,15.8 µM (active)
20,C[C@H]1CCC(=O)N([C@H](CSc2ccccc2)Cc2ccccc2)CC1,inactive
21,COc1cccc(NC(=O)COC(=O)CCOc2ccccc2OC)c1,inactive

row,Compound,Potency
1,COc1ccc(-n2c(SC)nc(O)cc2=O)cc1,inactive
2,CCN(Cc1ccccc1)S(=O)(=O)c1ccc2c(c1)CCCN2C(C)=O,inactive
3,O=C(C1CCCN(S(=O)(=O)c2cccc3nonc23)C1)N1CCN(c2ccccc2F)CC1 (stereo not drawn),inactive
4,CCn1c(NC(=O)c2ccccc2)c(-c2cccs2)c(=O)c2ccccc21,inactive
5,CNc1ccc(-c2nc(-c3ccccc3C)no2)cc1[N+](=O)[O-],inactive
6,Cc1ccc(Cl)cc1N1CCN(C(=O)C2CCC(CNS(=O)(=O)c3cccs3)CC2)CC1 (stereo not drawn),inactive
7,COc1ccc(S(=O)(=O)/N=C2\C=C(NS(=O)(=O)c3ccccc3)C(=O)c3ccccc32)cc1,35.5 µM (active)
8,COc1ccc(NC(=O)COc2ccc(C(=O)OCC(=O)N(C)C3CCS(=O)(=O)C3)cc2OC)cc1 (stereo not drawn),inactive
9,CCO[C@@H]1OC(C(N)=O)=C[C@H](c2ccc(Br)cc2)[C@H]1CCCO,inactive
10,COc1ccc(Br)cc1C1CC(=O)Nc2c1c(C)nn2-c1nc(C)cc(C)n1 (stereo not drawn),inactive
11,Cn1c(SCC(=O)N2CCCC2)nnc1-c1cccs1,inactive
12,CC(=O)Nc1ccc(NC(=O)CSc2nnc3c4cc(Br)ccc4n(C)c3n2)cc1,inactive
13,CCOCCCNC(=O)c1c(NC(=O)Cc2coc3c(C)c(C)ccc23)sc2c1CCC2,inactive
14,CCOc1ccc(N(CC)S(=O)(=O)N2CCCC(C(=O)NCc3ccc(Cl)cc3)C2)cc1 (stereo not drawn),inactive
15,O=C(O)CN1c2cccc3cccc(c23)S1(=O)=O,35.5 µM (active)
16,CCOc1cc(-c2nnc(SCC(=O)NC3CCCC3)nc2-c2ccc(OC)c(OCC)c2)ccc1OC,inactive
17,CCCCC(O)(CCCC)C(=O)NN(C(=O)CCl)c1ccccc1,8.91 µM (active)
18,CNC(=O)c1ccc(-c2nc(CN3CCc4ccccc43)c(C)o2)cc1,inactive
19,CC(=O)N(C1=C(Cl)C(=O)c2ccccc2C1=O)c1ccc(C(=O)O)cc1,0.224 µM (active)
20,COc1ccc(C2c3c(oc4ccccc4c3=O)C(=O)N2Cc2ccc3c(c2)OCO3)cc1 (stereo not drawn),inactive
21,CC(C)Cn1c(C2CC(=O)N(c3ccccc3Cl)C2)nc2ccccc21 (stereo not drawn),inactive

row,Compound,Potency
1,O=C1Cc2cc(S(=O)(=O)Nc3ccc(OC(F)(F)F)cc3)cc3c2N1CCC3,inactive
2,CC(C)=C1C2CCC1C1C(=O)N(NC(=O)c3ccco3)C(=O)C21 (stereo not drawn),inactive
3,CCOC(=O)c1cccc(NS(=O)(=O)c2cc(-c3cnc(C)o3)ccc2OC)c1,inactive
4,Oc1c(C=Nc2cccc3nsnc23)ccc2ccccc12,7.94 µM (active)
5,CC(C)(CCl)C(=O)Nc1ccc(Sc2ccc(F)cc2)cc1,inactive
6,Cc1ccc(S(=O)(=O)N2CCC(C(=O)OCC(=O)N3CC(=O)Nc4ccccc43)CC2)cc1,inactive
7,C/C(=N/OC(=O)c1c(-c2c(F)cccc2Cl)noc1C)c1cnccn1,inactive
8,CC1(C)CC(=O)C(N=Nc2ccc(S(=O)(=O)N3CCCCCC3)cc2)=C(O)C1,inactive
9,CCCCn1c(SCC(=O)N2CCCC2=O)nc2cc(S(N)(=O)=O)ccc21,inactive
10,CCc1ccc(NC(=O)c2cnc3c(-c4ccccc4)c(C)nn3c2C)cc1,inactive
11,O=C(Nc1cc(C(F)(F)F)ccc1Cl)c1ccc2c(c1)CCN2S(=O)(=O)c1ccccc1,inactive
12,CCN(C(=O)Cn1c(=O)nc(-c2ccccc2)c2cc(Cl)ccc21)c1cccc(C)c1,inactive
13,COC(=O)c1ccc(/C=C2/C(=O)Oc3ccccc32)cc1,inactive
14,Cc1cccc(C(=O)Nc2ccc(S(=O)(=O)N3CCCCC3c3cccnc3)cc2)c1 (stereo not drawn),inactive
15,CCOc1ccc(N(Cc2ccccc2)C(=O)c2nc(S(C)(=O)=O)ncc2Cl)cc1,8.91 µM (active)
16,Cc1cc(C)cc(NS(=O)(=O)c2cc3c(cc2C)NC(=O)CO3)c1,inactive
17,Cc1c(NC(=O)Nc2cccc([N+](=O)[O-])c2)c(=O)n(-c2ccccc2)n1C,inactive
18,COc1cccc(C(=O)NCC(=O)OCc2cc(=O)n3ccsc3n2)c1,inactive
19,CC1=C(c2ccc(Cl)cc2)S(=O)(=O)N=C1N1CCN(c2cc(C)ccc2C)CC1,inactive
20,Cc1nc2ccc(S(=O)(=O)N(CC(=O)Nc3ccc(F)cc3)Cc3ccccc3)cc2s1,inactive
21,O=C(NN1C(=O)C2C3C=CC(C3)C2C1=O)c1ccco1 (stereo not drawn),inactive
